Source: PubChem BioAssay (NCATS)
Activity calls are given as the source filed them. The call rests on the fitted dose curve.

Key:
Assay in all cases: Confirmatory Screen for Target Class Profiling of Small Molecule Inhibitors of Methyltransferases (AID 1745852); on activity change, negative = inhibition: on the % scale 0 is the no-effect control and ±100 the full control effect
[1] = molecular target: Catechol O-methyltransferase (Homo sapiens) (UniProt P21964); details: MTase-Glo luminescence, SAH detection, recombinant enzyme; measured here: COMT max response; stronger effect = lower value
Chain of Catechol O-methyltransferase (Homo sapiens) (P21964 whole entry, looked up): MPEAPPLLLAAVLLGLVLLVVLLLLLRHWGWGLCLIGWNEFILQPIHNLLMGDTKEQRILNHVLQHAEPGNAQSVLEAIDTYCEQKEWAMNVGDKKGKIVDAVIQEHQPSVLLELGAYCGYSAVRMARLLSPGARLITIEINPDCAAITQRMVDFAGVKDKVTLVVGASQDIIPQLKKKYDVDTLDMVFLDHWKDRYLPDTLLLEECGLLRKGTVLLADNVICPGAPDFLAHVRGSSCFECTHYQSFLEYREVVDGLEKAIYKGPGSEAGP

[2] = molecular target: Guanidinoacetate N-methyltransferase (Homo sapiens) (UniProt Q14353); details: MTase-Glo luminescence, SAH detection, recombinant enzyme; activity change, negative = inhibition: at 57.3 µM (top of the series) unless noted; series mostly up to 57.3 µM
[3] = molecular target: Nicotinamide N-methyltransferase (Homo sapiens) (UniProt P40261); details: MTase-Glo luminescence, SAH detection, recombinant enzyme; measured here: NNMT max response; stronger effect = lower value
Chain of Nicotinamide N-methyltransferase (Homo sapiens) (P40261 whole entry, looked up): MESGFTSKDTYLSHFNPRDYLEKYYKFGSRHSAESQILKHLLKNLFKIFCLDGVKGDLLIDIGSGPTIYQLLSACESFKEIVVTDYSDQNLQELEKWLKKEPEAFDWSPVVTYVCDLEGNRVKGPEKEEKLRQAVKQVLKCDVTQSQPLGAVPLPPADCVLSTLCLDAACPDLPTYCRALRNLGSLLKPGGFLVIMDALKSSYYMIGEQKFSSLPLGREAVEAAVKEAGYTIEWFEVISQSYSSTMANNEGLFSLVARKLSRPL

[4] = molecular target: Phenylethanolamine N-methyltransferase (Homo sapiens) (UniProt P11086); details: MTase-Glo luminescence, SAH detection, recombinant enzyme; measured here: PNMT max response; stronger effect = lower value
Chain of Phenylethanolamine N-methyltransferase (Homo sapiens) (P11086 whole entry, looked up): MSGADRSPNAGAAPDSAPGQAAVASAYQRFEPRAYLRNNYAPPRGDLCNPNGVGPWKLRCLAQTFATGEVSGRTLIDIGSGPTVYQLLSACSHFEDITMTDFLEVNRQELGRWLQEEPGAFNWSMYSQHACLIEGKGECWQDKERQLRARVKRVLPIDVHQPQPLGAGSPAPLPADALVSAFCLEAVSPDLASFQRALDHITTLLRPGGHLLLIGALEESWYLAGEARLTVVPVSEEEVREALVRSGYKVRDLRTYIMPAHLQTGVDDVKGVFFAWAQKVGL
Potency means the concentration at half of the fitted maximal effect.

| SMILES | activity [1] [%] | activity change, negative = inhibition [2] | activity [3] [%] | activity [4] [%] | Potency [2] |
| --- | --- | --- | --- | --- | --- |
| O=C(c1ccc2c(=O)nc3c(-c4ccc(Cl)cc4)n[nH]n3c2c1)N1CCN(Cc2ccccc2)CC1 | -8.28 | 1.01% | -22.4 | -11.1 | – |
| CCN(CC)CCNC(=O)CCc1nnc2n(CCc3ccccc3)c(=O)c3ccccc3n12 | -2.93 | 1.05% | -10.6 | 3.34 | – |
| COc1ccc(CCNC(=O)CCc2nnc3n(CC(C)C)c(=O)c4ccccc4n23)cc1OC | -6.74 | -2.85% | -43.7 | -6.97 | – |
| Cc1ccc2c(c1)c(-n1cccc1)c1n2CC(C)(C(=O)NC2CCCCC2)N(Cc2ccccn2)C1=O (stereo not given) | 4.89 | 0.484% | -16.5 | 0 | – |
| Cc1cccc(N2CCN(C(=O)CCc3nnc4n(CCC(C)C)c(=O)c5ccccc5n34)CC2)c1C | -0.369 | 0% | -48.8 | -4.73 | – |
| Cc1ccccc1-c1[nH]nc2ncc(-c3c(C)noc3C)nc12 | -14.4 | -10.5% [at 85.7 µM] | -31.8 | -28.1 | – |
| O=C(NCc1ccc2c(c1)OCO2)c1sc(=S)n2c1[nH]c(=O)c1ccc(Cl)cc12 | -88.3 | – | -87.4 | -92.6 | 24.1 µM (active) |
| CN1CCN(c2ncnc3sc4c(c23)CCNC4)CC1 | -1.43 | 0.536% | -71.2 | -15 | – |
| Oc1ccc(NCCN2CCCC2)cc1 | -10.9 | -14.6% [at 114 µM] | -12.3 | -7.62 | – |
| COc1ccc(CCNC(=O)c2ccc(CN3C(=O)CCn4nccc43)cc2)cc1OC | -29.4 | – | -12.4 | -27 | 24.1 µM (active) |
| CN1C(=O)C(c2ccccc2)CC12CCN(c1ccnc(N)n1)CC2 (stereo not given) | 6.59 | 9.95% | 7.63 | 10.4 | – |
| COc1ccccc1-c1[nH]nc2ncc(C(=O)NCC3CC3)nc12 | -33.3 | -13.8% [at 85.7 µM] | -16.5 | -40.5 | – |
| CCCC1c2cccn2CCN1C(=O)Nc1ccc(C)cc1Cl (stereo not given) | 0.596 | – | -6.98 | -0.613 | inactive |
| CCCCN(C)C(=O)c1c(C)sc2ccn(CCC)c(=O)c12 | -45.9 | – | -28.7 | -13.5 | 12.1 µM (active) |
| OC1(Cn2ccnc2)CCN(Cc2ccccc2Cn2cccn2)CC1 | 3.04 | 3.7% | 4.14 | 5.79 | – |
| O=C(NCc1ccccc1)c1ccc2c(=O)nc3c(-c4ccccc4F)n[nH]n3c2c1 | -13.3 | – | -8.4 | -13.5 | 0.121 µM (active) |
| O=C1c2ccccc2C(=O)c2cc(S(=O)(=O)NCCO)ccc21 | -11 | 0% | -0.735 | -29.7 | – |
| O=C(CCn1c(=O)[nH]c2cc(S(=O)(=O)N3CCCCC3)ccc21)Nc1ccc(Cl)cc1 | -1.03 | 0% | -18.8 | -3.3 | – |
| COc1ccc(-c2cc3c(cn2)CN(CCc2ccccc2)CCN3)cc1OC | -0.529 | 3.81% [at 85.7 µM] | -18.9 | -48.8 | – |
| COCc1nc2nc(-c3ccccc3)c(-c3ccc(O)c(F)c3)cc2n1C | -38 | – | -53 | -59.9 | 39.3 µM (active) |
